# Source: PubChem BioAssay (EPA / NIEHS)
# Records with an inconclusive call do not appear. The source made the active and inactive calls. How the source made its calls, unless noted: active means hit-call score of the fitted dose curve at least 0.9, where 1 is the maximum; inconclusive means response in the unintended direction; inactive means score below 0.9.
# Legend:
# [1] = target: rat CYP2A1, Cyp2a1 (gene 24894) (UniProt P11711); assay: NVS_ADME_rCYP2A1: NovaScreen (NVS) CYP450-related Enzyme Activity (ADME) Assay for rat CYP2A1 (AID 2283114; active means hit-call score of the fitted dose curve at least 0.9, where 1 is the maximum; inactive means score below 0.9)
# Method in brief: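 Cell-free fluorescence enzyme-activity read on recombinant rat CYP2A1, taken 0.75 h post-dosing. Compounds were screened in duplicate at 10 uM, then hits tested in concentration series (max 20 uM); inhibition scored relative to acetonitrile baseline.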
# [2] = tested on: rat CYP3A1, gene 25642; assay: NVS_ADME_rCYP3A1: NovaScreen (NVS) CYP450-related Enzyme Activity (ADME) Assay for rat CYP3A1 (AID 2283126)
# Method in brief: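 Compounds went first at 10 uM duplicate, then to series with 20 uM maximum. Fluorescence from substrate turnover by the recombinant enzyme was measured 0.5 h post-dosing, inhibition scored against acetonitrile vehicle.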
# [3] = target: rat CYP1A2, Cyp1a2 (gene 24297) (UniProt P04799); assay: NVS_ADME_rCYP1A2: NovaScreen (NVS) CYP450-related Enzyme Activity (ADME) Assay for rat CYP1A2 (AID 2283115)
# Experimental: NVS_ADME_rCYP1A2 is a biochemical, single-readout assay that uses extracted gene-proteins in a cell-free assay. Measurements were taken 1 hour after chemical dosing in a 96-well plate.NVS_ADME_rCYP1A2 is one of one assay component(s) measured or calculated from the NVS_ADME_rCYP1A2 assay. It is designed to make measurements of enzyme activity, a form of enzyme reporter, as detected with fluorescence intensity signals by Fluorescence technology.Data from the assay component NVS_ADME_rCYP1A2 was analyzed into 1 assay endpoint. This assay endpoint, NVS_ADME_rCYP1A2, was analyzed in the positive analysis fitting direction relative to Acetonitrile as the negative control and baseline of activity. Using a type of enzyme reporter, loss-of-signal activity can be used to understand changes in the enzymatic activity as they relate to the gene Cyp1a2. Furthermore, this assay endpoint can be referred to as a primary readout, because this assay has produced multiple assay endpoints where this one serves a enzymatic activity function. To generalize the intended target to other relatable targets, this assay endpoint is annotated to the cyp intended target family, where the subfamily is xenobiotic metabolism. […]
# [4] = target: rat CYP2A2, Cyp2a2 (gene 24895) (UniProt P15149); assay: NVS_ADME_rCYP2A2: NovaScreen (NVS) CYP450-related Enzyme Activity (ADME) Assay for rat CYP2A2 (AID 2283116)
# Method in brief: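 Compounds first tested in duplicate at 10 uM, then in singleton concentration series up to 20 uM when over threshold. Activity of the recombinant enzyme read by fluorescence at 0.2 h, normalised to acetonitrile vehicle.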
# [5] = target: rat CYP2C11, Cyp2c11 (gene 29277) (UniProt P08683); assay: NVS_ADME_rCYP2C11: NovaScreen (NVS) CYP450-related Enzyme Activity (ADME) Assay for rat CYP2C11 (AID 2283118)
# Method in brief: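 Screened first at 10 uM in duplicate, hits followed by concentration-response. Recombinant rat enzyme activity monitored by fluorescence 0.33 h post-dosing, normalised to acetonitrile negative control.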
# [6] = target: rat CYP2C13, Cyp2c13 (gene 171521) (UniProt P20814); assay: NVS_ADME_rCYP2C13: NovaScreen (NVS) CYP450-related Enzyme Activity (ADME) Assay for rat CYP2C13 (AID 2283121)
# Method in brief: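 Inhibition is read as decreased fluorescent product formation, referenced to acetonitrile vehicle. Cell-free recombinant rat Cyp2c13 reaction ran 0.75 hour; compounds first at 10 uM in duplicate, then concentration series for actives.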
# [7] = target: Caspase-1 (Homo sapiens) (UniProt P29466); assay: NVS_ENZ_hCASP1: NovaScreen (NVS) Enzymatic Assay for human Caspase 1 (CASP1) (AID 2283132)
# Method in brief: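 Compounds were first tested in duplicate at 25 uM, with follow-up concentration series up to 50 uM. The bacterially expressed enzyme was read by fluorescence at 1 h post-dosing. Signal loss versus DMSO baseline indicates reduced enzyme activity.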
# [8] = target: human Caspase 10 (CASP10), CASP10 (gene 843) (UniProt Q92851); assay: NVS_ENZ_hCASP10: NovaScreen (NVS) Enzymatic Assay for human Caspase 10 (CASP10) (AID 2283133)
# Experimental: NVS_ENZ_hCASP10 is a biochemical, single-readout assay that uses extracted gene-proteins from E. coli in a cell-free assay. Measurements were taken 1 hour after chemical dosing in a 96-well plate.NVS_ENZ_hCASP10 is one of one assay component(s) measured or calculated from the NVS_ENZ_hCASP10 assay. It is designed to make measurements of enzyme activity, a form of enzyme reporter, as detected with fluorescence intensity signals by Fluorescence technology.Data from the assay component NVS_ENZ_hCASP10 was analyzed into 1 assay endpoint. This assay endpoint, NVS_ENZ_hCASP10, was analyzed in the positive analysis fitting direction relative to DMSO as the negative control and baseline of activity. Using a type of enzyme reporter, loss-of-signal activity can be used to understand changes in the enzymatic activity as they relate to the gene CASP10. Furthermore, this assay endpoint can be referred to as a primary readout, because this assay has produced multiple assay endpoints where this one serves a enzymatic activity function. To generalize the intended target to other relatable targets, this assay endpoint is annotated to the protease intended target family, where the subfamily is cysteine protease. […]
# Sequence of Caspase-1 (Homo sapiens) (P29466 whole entry, looked up): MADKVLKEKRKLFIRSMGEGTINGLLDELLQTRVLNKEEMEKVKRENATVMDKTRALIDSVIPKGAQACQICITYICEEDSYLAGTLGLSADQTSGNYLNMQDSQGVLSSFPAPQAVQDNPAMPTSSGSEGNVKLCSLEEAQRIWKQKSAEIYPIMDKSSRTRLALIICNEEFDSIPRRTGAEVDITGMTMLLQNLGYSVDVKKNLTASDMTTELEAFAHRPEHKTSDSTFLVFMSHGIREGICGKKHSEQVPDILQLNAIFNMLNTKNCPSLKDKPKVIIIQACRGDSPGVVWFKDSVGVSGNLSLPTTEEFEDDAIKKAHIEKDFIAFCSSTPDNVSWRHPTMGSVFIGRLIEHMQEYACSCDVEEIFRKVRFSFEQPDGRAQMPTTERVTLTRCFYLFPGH
# Sequence of rat CYP2C13, Cyp2c13 (gene 171521) (P20814 whole entry, looked up): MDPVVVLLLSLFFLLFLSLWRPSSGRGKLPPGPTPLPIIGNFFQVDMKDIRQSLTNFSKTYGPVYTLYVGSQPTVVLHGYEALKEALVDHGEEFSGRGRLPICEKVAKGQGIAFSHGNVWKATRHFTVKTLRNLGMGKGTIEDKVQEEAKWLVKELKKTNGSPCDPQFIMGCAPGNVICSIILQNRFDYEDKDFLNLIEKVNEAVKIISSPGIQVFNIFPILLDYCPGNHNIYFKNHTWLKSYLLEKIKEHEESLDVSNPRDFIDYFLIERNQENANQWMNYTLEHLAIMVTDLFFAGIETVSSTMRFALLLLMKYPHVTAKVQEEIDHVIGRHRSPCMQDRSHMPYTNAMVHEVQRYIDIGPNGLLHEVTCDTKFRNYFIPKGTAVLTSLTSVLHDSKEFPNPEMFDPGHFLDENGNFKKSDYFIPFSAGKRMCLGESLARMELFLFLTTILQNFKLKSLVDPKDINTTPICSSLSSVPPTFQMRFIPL
# Sequence of rat CYP1A2, Cyp1a2 (gene 24297) (P04799 whole entry, looked up): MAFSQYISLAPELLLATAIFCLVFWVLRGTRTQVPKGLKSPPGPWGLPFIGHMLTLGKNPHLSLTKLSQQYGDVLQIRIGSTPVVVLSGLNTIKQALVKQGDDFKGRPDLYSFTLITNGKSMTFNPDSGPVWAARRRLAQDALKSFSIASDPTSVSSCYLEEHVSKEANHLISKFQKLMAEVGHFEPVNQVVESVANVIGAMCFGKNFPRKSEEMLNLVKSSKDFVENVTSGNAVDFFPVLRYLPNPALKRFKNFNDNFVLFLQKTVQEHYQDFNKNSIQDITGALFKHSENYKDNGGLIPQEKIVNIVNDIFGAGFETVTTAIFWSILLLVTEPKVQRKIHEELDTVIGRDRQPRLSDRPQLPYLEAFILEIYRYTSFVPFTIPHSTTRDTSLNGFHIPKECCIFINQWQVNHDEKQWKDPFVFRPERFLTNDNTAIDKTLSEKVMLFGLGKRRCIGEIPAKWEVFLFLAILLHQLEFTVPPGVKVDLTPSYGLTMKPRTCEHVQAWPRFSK
# Sequence of rat CYP2C11, Cyp2c11 (gene 29277) (P08683 whole entry, looked up): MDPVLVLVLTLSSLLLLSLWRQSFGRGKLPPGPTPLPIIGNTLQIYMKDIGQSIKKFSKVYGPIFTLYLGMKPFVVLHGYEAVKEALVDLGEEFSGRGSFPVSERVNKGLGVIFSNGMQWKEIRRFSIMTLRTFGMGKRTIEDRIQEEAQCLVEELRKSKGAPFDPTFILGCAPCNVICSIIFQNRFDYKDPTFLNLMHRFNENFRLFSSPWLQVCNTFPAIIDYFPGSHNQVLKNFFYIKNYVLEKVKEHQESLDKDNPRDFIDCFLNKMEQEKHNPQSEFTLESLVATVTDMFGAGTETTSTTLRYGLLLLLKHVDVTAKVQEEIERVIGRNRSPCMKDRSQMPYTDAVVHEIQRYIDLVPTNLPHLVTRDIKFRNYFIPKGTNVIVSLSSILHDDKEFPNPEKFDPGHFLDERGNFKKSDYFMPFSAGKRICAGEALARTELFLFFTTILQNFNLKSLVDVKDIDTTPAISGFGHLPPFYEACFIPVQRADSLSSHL
# Sequence of rat CYP2A2, Cyp2a2 (gene 24895) (P15149 whole entry, looked up): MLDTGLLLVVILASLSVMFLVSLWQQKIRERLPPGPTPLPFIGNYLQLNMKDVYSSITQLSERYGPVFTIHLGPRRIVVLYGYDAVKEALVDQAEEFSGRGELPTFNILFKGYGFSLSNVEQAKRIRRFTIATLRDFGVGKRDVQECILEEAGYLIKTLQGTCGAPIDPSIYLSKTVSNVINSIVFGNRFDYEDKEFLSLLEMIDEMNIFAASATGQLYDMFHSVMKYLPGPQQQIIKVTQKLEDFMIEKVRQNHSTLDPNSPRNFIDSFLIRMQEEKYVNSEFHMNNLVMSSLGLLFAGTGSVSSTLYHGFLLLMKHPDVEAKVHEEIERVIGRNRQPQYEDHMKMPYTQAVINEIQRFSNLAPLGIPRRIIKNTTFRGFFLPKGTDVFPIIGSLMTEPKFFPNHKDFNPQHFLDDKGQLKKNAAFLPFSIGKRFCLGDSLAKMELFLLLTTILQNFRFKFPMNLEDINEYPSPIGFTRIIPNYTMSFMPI
# Sequence of human Caspase 10 (CASP10), CASP10 (gene 843) (Q92851 whole entry, looked up): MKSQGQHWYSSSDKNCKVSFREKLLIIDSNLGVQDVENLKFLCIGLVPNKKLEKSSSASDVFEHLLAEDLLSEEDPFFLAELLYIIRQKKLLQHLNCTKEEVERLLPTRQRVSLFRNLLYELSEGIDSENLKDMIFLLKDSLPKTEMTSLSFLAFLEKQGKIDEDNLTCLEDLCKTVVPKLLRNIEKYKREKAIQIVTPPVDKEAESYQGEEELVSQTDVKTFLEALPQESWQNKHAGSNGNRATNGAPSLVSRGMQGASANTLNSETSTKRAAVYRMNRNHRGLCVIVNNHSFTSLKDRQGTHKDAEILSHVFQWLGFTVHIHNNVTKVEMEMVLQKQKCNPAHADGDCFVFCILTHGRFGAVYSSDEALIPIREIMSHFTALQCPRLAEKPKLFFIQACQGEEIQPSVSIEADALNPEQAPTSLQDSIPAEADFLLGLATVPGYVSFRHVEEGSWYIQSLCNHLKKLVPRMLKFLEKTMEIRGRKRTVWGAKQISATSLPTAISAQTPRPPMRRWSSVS
# Sequence of rat CYP2A1, Cyp2a1 (gene 24894) (P11711 whole entry, looked up): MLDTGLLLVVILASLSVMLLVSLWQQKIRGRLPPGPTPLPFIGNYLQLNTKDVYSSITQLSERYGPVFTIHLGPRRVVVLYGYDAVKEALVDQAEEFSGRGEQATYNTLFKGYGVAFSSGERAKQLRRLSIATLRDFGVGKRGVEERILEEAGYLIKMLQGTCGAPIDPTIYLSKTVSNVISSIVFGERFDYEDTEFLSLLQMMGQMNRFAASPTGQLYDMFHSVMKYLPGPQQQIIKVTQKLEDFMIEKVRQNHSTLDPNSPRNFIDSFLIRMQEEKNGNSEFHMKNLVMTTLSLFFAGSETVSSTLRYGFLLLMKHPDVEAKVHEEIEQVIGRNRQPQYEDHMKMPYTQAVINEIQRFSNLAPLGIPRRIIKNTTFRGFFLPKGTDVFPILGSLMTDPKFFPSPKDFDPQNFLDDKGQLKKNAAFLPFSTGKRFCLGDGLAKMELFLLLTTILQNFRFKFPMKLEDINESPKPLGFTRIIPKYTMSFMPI
structure (smiles),measurement,setting,value
COC(=O)Nc1cccc(OC(=O)Nc2cccc(C)c2)c1,AC50,[1],3.46 µM (active)
same,AC50,[2],11.4 µM (active)
CC(C)(c1ccccc1)c1cc(-n2nc3ccccc3n2)c(O)c(C(C)(C)c2ccccc2)c1,outcome,[3],inactive
O=C(O)COc1ccc(Cl)cc1,outcome,[4],inactive
CC1(C)[C@H](C(=O)O[C@H](C#N)c2cccc(Oc3ccccc3)c2)[C@@H]1/C=C(\Cl)C(F)(F)F,outcome,[5],inactive
same,outcome,[6],inactive
same,outcome,[2],inactive
CC(C)O.CC(C)O.OCCN(CCO)CCO.OCCN(CCO)CCO.[Ti],AC50,[7],1.37 µM (active)
same,AC50,[8],8.59 µM (active)
